# Test results from ChEMBL document CHEMBL1961873, “Compounds: GSK PKIS; Assays: Nanosyn kinase panel” (2012).
# Assays:
# [1] = target: Ribosomal protein S6 kinase alpha-6 (Homo sapiens) (UniProt Q9UK32); conditions: at 1 µM;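 also: each value is a mean inhibition of RSK4 from a GSK PKIS panel screen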
# [2] = target: T1, Serine/threonine-protein kinase Sgk1 (Homo sapiens) (UniProt O00141); conditions: at 0.1 µM
# T1 sequence (whole entry): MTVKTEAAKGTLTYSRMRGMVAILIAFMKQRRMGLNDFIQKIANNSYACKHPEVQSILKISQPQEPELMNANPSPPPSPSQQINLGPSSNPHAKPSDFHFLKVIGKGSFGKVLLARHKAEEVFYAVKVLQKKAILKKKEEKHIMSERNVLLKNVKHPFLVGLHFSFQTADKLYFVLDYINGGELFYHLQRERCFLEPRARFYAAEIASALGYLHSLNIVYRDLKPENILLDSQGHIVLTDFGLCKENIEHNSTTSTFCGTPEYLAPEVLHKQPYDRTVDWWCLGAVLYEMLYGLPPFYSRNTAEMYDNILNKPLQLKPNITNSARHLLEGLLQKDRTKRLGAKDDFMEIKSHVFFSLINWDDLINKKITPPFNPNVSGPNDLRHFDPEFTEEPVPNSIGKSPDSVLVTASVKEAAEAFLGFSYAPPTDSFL
# [3] = target: T1, Serine/threonine-protein kinase Sgk1 (Homo sapiens); conditions: at 1 µM
# [4] = target: T2, Serine/threonine-protein kinase Sgk2 (Homo sapiens) (UniProt Q9HBY8); conditions: at 0.1 µM
# T2 sequence (whole entry): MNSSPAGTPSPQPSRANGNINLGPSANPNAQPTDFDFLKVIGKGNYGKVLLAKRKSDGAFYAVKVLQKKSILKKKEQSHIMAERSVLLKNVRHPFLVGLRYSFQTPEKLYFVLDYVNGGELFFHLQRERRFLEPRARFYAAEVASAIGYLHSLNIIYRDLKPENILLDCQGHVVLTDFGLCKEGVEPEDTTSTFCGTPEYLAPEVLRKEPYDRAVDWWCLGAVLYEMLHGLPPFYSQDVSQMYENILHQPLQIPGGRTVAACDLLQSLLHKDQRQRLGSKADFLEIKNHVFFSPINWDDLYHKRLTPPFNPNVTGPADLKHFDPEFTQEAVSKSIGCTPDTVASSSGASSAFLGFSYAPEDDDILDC
# [5] = target: T2, Serine/threonine-protein kinase Sgk2 (Homo sapiens); conditions: at 1 µM
# [6] = target: T3, Serine/threonine-protein kinase Sgk3 (Homo sapiens) (UniProt Q96BR1); conditions: at 0.1 µM
# T3 sequence (whole entry): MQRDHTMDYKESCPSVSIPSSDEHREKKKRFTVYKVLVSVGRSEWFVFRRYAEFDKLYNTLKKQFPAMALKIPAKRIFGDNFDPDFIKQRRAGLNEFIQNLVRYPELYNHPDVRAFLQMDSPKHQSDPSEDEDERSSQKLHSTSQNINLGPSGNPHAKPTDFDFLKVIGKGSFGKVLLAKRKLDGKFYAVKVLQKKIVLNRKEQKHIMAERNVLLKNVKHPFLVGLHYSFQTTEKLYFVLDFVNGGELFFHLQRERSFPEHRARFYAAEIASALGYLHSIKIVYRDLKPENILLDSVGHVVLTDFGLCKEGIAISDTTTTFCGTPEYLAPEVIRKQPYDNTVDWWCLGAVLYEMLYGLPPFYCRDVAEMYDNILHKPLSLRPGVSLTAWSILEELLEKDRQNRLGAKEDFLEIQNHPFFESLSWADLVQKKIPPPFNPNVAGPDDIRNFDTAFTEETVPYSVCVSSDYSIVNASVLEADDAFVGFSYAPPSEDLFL
# [7] = target: T3, Serine/threonine-protein kinase Sgk3 (Homo sapiens); conditions: at 1 µM
# [8] = target: 5'-AMP-activated protein kinase catalytic subunit alpha-1 (Homo sapiens) (UniProt Q13131); conditions: at 0.1 µM
# [9] = target: 5'-AMP-activated protein kinase catalytic subunit alpha-1 (Homo sapiens) (UniProt Q13131); conditions: at 1 µM
# [10] = target: 5'-AMP-activated protein kinase catalytic subunit alpha-2 (Homo sapiens) (UniProt P54646); conditions: at 0.1 µM
# [11] = target: 5'-AMP-activated protein kinase catalytic subunit alpha-2 (Homo sapiens) (UniProt P54646); conditions: at 1 µM
# [12] = target: T4, NUAK family SNF1-like kinase 1 (Homo sapiens) (UniProt O60285); conditions: at 0.1 µM
# T4 sequence (whole entry): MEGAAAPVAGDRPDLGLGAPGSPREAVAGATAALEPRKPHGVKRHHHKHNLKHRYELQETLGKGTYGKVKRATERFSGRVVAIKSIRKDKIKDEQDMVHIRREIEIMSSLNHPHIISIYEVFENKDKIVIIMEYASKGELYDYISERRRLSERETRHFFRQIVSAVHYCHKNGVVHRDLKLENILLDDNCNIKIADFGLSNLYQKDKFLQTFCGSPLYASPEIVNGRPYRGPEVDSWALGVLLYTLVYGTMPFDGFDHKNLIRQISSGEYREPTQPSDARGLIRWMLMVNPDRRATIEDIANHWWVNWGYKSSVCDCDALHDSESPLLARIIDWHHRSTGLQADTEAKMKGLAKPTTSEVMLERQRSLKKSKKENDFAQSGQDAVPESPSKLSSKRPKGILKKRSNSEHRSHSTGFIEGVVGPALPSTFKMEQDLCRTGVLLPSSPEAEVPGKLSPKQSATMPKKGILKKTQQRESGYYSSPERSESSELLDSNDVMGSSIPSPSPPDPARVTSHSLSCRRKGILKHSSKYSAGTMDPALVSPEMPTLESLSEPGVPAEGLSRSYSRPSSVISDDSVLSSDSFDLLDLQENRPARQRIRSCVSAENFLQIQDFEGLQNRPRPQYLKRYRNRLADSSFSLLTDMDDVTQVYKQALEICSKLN
# [13] = target: T4, NUAK family SNF1-like kinase 1 (Homo sapiens); conditions: at 1 µM
# [14] = target: T5, Serine/threonine-protein kinase BRSK1 (Homo sapiens) (UniProt Q8TDC3); conditions: at 0.1 µM
# T5 sequence (whole entry): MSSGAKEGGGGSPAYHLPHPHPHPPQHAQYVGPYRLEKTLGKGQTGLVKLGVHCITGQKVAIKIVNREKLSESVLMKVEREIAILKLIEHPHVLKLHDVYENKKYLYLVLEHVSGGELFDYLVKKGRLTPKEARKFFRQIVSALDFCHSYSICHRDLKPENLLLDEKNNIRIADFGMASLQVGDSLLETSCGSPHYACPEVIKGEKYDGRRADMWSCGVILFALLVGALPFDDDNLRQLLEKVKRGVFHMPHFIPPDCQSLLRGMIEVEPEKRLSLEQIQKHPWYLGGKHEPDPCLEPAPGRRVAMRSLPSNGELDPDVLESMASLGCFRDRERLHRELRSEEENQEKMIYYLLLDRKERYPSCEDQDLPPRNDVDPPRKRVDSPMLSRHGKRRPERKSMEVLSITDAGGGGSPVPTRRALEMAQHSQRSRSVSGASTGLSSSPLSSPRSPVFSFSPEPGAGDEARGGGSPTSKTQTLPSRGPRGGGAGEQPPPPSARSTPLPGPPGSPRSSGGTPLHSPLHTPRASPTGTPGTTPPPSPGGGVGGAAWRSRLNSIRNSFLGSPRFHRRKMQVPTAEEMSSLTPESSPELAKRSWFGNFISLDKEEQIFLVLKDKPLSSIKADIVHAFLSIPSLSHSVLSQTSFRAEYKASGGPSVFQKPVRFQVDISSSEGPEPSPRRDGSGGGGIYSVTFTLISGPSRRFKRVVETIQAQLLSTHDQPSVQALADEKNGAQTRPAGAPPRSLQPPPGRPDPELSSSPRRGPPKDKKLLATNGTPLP
# [15] = target: T5, Serine/threonine-protein kinase BRSK1 (Homo sapiens); conditions: at 1 µM
# [16] = target: T6, Serine/threonine-protein kinase BRSK2 (Homo sapiens) (UniProt Q8IWQ3); conditions: at 0.1 µM
# T6 sequence (whole entry): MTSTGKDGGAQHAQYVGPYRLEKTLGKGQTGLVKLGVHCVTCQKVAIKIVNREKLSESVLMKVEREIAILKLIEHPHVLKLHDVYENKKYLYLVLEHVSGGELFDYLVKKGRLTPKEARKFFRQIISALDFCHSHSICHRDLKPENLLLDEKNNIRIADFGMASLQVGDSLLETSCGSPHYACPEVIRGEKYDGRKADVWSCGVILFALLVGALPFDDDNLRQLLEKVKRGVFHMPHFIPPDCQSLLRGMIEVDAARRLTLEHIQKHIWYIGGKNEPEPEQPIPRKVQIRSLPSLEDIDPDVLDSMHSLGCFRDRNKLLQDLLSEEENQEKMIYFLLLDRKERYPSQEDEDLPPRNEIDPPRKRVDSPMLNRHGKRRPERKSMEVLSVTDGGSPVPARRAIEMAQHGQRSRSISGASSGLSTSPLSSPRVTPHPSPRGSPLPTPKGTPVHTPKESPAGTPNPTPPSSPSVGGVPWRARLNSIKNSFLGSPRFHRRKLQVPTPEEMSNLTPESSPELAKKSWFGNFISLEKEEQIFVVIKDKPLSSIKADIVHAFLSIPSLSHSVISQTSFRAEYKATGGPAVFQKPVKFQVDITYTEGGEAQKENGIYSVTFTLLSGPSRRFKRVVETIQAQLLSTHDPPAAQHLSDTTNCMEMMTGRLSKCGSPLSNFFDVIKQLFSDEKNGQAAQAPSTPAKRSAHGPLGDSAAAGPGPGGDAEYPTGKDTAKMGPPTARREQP
# [17] = target: T6, Serine/threonine-protein kinase BRSK2 (Homo sapiens); conditions: at 1 µM
# [18] = target: Calcium/calmodulin-dependent protein kinase type 1D (Homo sapiens) (UniProt Q8IU85); conditions: at 0.1 µM
# [19] = target: Calcium/calmodulin-dependent protein kinase type 1D (Homo sapiens) (UniProt Q8IU85); conditions: at 1 µM
# [20] = target: Calcium/calmodulin-dependent protein kinase type II subunit alpha (Homo sapiens) (UniProt Q9UQM7); conditions: at 0.1 µM;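 also: reported values are averages (mean inhibition of CAMK2A)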
# Calcium/calmodulin-dependent protein kinase type II subunit alpha (Homo sapiens), sequence (Q9UQM7 whole entry): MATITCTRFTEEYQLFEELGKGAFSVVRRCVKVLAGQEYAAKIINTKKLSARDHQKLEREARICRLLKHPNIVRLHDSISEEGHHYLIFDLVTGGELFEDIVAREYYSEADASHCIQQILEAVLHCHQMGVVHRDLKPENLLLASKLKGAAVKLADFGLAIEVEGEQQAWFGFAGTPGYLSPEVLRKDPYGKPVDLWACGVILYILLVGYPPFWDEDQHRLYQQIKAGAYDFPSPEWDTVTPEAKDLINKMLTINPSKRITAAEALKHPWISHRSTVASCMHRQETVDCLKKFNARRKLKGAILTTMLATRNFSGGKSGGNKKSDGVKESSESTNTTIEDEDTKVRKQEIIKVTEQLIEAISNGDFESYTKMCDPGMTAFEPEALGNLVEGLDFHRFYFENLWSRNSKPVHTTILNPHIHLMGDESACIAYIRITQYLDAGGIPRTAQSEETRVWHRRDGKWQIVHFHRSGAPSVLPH
# Calcium/calmodulin-dependent protein kinase type 1D (Homo sapiens), sequence (Q8IU85 whole entry, looked up): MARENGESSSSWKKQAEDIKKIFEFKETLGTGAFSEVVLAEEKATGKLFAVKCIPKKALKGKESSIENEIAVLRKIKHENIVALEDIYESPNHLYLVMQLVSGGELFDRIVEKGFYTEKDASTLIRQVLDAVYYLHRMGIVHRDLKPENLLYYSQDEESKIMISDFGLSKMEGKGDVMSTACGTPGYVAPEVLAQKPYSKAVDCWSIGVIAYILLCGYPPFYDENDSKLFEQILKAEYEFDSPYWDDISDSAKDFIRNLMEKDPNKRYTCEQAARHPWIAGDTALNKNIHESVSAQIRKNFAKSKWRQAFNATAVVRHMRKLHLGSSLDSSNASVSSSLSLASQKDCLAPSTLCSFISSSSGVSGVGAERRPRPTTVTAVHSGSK
# 5'-AMP-activated protein kinase catalytic subunit alpha-1 (Homo sapiens), sequence (Q13131 whole entry, looked up): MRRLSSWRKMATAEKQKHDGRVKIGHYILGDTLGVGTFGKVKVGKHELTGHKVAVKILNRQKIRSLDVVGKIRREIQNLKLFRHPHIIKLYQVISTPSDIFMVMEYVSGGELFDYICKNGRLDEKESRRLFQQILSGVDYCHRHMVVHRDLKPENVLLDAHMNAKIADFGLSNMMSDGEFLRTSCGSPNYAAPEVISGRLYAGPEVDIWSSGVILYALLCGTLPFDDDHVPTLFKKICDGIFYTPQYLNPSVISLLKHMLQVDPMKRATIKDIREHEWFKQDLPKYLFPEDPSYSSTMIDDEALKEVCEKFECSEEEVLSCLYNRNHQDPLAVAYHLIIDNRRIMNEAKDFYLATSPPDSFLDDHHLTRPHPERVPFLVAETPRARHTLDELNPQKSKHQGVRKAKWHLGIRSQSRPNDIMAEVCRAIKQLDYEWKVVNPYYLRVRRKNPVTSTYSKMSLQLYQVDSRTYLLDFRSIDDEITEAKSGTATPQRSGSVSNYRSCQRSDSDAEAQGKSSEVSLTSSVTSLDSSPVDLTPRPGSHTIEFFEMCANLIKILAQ
# 5'-AMP-activated protein kinase catalytic subunit alpha-2 (Homo sapiens), sequence (P54646 whole entry, looked up): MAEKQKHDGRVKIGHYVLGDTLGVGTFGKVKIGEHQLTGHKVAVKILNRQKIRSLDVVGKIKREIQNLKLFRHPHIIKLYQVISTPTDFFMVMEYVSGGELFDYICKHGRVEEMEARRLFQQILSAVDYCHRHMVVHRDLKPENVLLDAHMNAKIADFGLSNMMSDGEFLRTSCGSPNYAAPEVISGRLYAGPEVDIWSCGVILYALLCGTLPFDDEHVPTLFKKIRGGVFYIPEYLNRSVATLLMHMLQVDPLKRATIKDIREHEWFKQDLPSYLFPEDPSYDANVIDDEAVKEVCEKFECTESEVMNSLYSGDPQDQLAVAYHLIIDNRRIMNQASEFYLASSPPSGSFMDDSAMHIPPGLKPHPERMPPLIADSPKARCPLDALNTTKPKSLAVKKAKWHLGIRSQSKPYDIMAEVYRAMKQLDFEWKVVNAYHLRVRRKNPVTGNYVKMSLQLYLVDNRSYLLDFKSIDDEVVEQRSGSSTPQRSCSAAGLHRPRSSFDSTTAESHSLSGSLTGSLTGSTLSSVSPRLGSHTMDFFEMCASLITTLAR
# Ribosomal protein S6 kinase alpha-6 (Homo sapiens), sequence (Q9UK32 whole entry): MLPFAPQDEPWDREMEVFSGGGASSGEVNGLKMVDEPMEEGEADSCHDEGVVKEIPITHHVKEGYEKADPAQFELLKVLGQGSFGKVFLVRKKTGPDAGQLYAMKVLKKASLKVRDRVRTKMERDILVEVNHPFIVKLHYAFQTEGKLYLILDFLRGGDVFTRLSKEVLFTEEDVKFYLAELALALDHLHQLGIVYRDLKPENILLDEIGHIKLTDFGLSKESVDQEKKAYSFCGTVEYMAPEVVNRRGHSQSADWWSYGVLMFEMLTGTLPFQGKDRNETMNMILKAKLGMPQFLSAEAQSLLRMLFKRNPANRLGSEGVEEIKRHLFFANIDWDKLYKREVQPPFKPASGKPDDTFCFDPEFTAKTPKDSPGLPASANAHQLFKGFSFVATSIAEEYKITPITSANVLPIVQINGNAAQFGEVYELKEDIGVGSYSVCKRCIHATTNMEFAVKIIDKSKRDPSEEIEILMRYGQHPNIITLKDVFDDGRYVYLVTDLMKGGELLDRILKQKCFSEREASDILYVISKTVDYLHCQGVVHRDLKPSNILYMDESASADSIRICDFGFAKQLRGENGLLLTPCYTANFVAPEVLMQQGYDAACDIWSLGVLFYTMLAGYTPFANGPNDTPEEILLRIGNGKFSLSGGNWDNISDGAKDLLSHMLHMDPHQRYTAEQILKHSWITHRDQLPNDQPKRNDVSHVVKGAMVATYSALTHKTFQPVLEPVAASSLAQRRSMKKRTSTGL
SMILES,inhibition [1] [%],inhibition [2] [%],inhibition [3] [%],inhibition [4] [%],inhibition [5] [%],inhibition [6] [%],inhibition [7] [%],inhibition [8] [%],inhibition [9] [%],inhibition [10] [%],inhibition [11] [%],inhibition [12] [%],inhibition [13] [%],inhibition [14] [%],inhibition [15] [%],inhibition [16] [%],inhibition [17] [%],inhibition [18] [%],inhibition [19] [%],inhibition [20] [%]
O=S(=O)(CCOCc1ccc(-c2ccc3ncnc(Nc4ccc(OCc5cccc(F)c5)c(Cl)c4)c3c2)o1)c1ccccc1,-0.62,1.34,2.27,3.28,-0.92,3.38,1.38,-0.69,1.2,4.55,1.68,-2.09,-0.72,-0.74,1.37,1.25,2.98,0,0.46,-0.52
Cc1nc(-c2ccccc2)n2nc(NCCCN3CCOCC3)ncc12,12.8,2.86,2.79,2.32,0.65,0.22,1.99,2.89,6.04,3.08,4.91,0.66,20.3,1.1,-0.76,1.22,2.49,1.67,2.49,2.42
CC(C)c1ccc2c(c1)NC(=O)/C2=N/Nc1ccc(S(N)(=O)=O)cc1,0.17,0.54,0.73,5.31,-4.03,4.97,-1.88,-0.83,0.29,1.03,0.27,11,41.7,0.3,1.21,-0.18,7.2,-0.63,1.05,-0.9
COc1cc2ncnc(Nc3ccc(C)c(O)c3)c2cc1OC,3.03,2.84,5.46,3.56,2.34,2.82,4.55,4.38,5.7,3.32,5.2,7.16,1.93,1.23,3.78,3.07,6.2,-0.09,0.02,2.98
Cc1ccc(NC(=O)CC2CC2)cc1-c1ccc(C(=O)NCC2CC2)cc1,1,2.06,4.1,4.31,1.34,2.72,0.18,1.98,3.58,1,3.66,2.19,3.71,-0.17,0.46,1.82,3.93,0.97,0.89,2.5
ON=C1CCc2cc(-c3nc(C4CCNCC4)[nH]c3-c3ccncc3)ccc21,-0.49,0.64,0.87,-0.56,-1.29,-1.46,-0.07,-0.26,-1.59,-1.32,2.64,0.54,1.89,1.34,0.41,-0.35,1.99,0.14,11.8,1.63
COc1cc2ncn(-c3cc(OCc4ccccc4S(C)(=O)=O)c(C#N)s3)c2cc1OC,16.4,2.34,4.47,2.96,4.38,4.43,4.05,33.4,74.6,5.84,31.2,14.5,54.3,37.1,76.3,53.7,82.2,1.23,6.21,6.03
CN(C)c1cc2c(Nc3ccc4c(cnn4Cc4ccccc4)c3)ncnc2cn1,1.71,1.94,2.27,0.16,-0.04,1.86,1.33,2.65,3.27,1.84,2.49,1.17,3.46,2.42,7.54,2.27,9.3,-0.24,0.88,2.88
CCS(=O)(=O)c1ccc(OC)c(Nc2nccc(N(C)c3ccc4c(C)n[nH]c4c3)n2)c1,-0.55,2.43,2.8,4.15,2.6,3.28,1.75,1.93,2.62,2.9,3.91,-0.8,-2.26,0.17,4.69,3.82,4.12,3.64,0.51,2.57
CCCN1CCCC(c2ccc(Nc3nc(Nc4cc(F)ccc4C(N)=O)c4cc[nH]c4n3)c(OC)c2)C1 (stereo not given),54.1,3.79,4.78,1.44,6.37,4.46,0.16,6.07,20.3,4.5,10.7,30.2,59.7,2.61,1.82,2.57,2.9,15.8,61.1,11
CN(C)C(=O)O[C@@H]1CN[C@@H](C#Cc2cc3ncnc(Nc4ccc(OCc5cccc(F)c5)c(Cl)c4)c3s2)C1,1.1,0.97,0.35,-1.98,1.45,-0.94,-0.47,1.21,-0.92,-1.56,3.03,-0.32,0.15,1.77,1.18,1.4,1.44,1.61,1.9,1.78
COC(=O)c1cncc(/C=C/c2c(C)cc(O)cc2C)c1,6.87,3.1,4.65,3.28,2.28,2.89,4.83,2.38,5.18,0.21,2.21,3.22,8.1,-1.29,7.61,1.09,6.54,-0.5,-0.32,1.91
